“And” between values parts separate entries of the source, which are not always exact repeats. Equal entries are not always repeated. Records with an inconclusive call do not appear. The source holds several records for some structures; these can differ, active in one and inactive in another. The source made the active and inactive calls. Calls follow the shape of the dose curve; as a rule, active = well fitted curve in the direction sought with a large enough effect in the repeat runs; inconclusive = weak or mixed curves; inactive = no such curve, though single readings can be large; an effect the other way counts as inactive or inconclusive.

The target in assay [1] is Cytochrome P450 2C19 (Homo sapiens) (UniProt P33261). Kind of assay: Cytochrome P450 Family 2 Subfamily C Member 19 (CYP2C19) small molecule antagonists: luciferase reporter qHTS assay (AID 1671197). Also: nearly all actives have a fitted effect of over 65% in size. As to activity change, negative = inhibition: series mostly up to about 120 µM. Summed up:
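P450-Glo CYP2C19 system: enzyme-substrate mix with compound 10 min at room temperature, then NADPH regeneration solution, 1 h at 37C. Proluciferin-to-luciferin conversion detected by luminescence after 20 min with detection reagent; ketoconazole as positive control.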

The target of assay [2] is Cytochrome P450 2C9 (Homo sapiens) (UniProt P11712). Put plainly: Cytochrome P450 Family 2 Subfamily C Member 9 (CYP2C9) small molecule antagonists: luciferase reporter qHTS assay (AID 1671198). Also: nearly all actives have a fitted effect of over 50% in size. As to activity change, negative = inhibition: series mostly up to about 120 µM. The essentials: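 P450-Glo proluciferin substrate with CYP2C9 enzyme; 10 min RT preincubation, then NADPH regeneration 1 h at 37C; luciferin detection reagent 20 min RT, luminescence in relative luminescence units.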
Cytochrome P450 2C9 (Homo sapiens), sequence (P11712 whole entry, looked up): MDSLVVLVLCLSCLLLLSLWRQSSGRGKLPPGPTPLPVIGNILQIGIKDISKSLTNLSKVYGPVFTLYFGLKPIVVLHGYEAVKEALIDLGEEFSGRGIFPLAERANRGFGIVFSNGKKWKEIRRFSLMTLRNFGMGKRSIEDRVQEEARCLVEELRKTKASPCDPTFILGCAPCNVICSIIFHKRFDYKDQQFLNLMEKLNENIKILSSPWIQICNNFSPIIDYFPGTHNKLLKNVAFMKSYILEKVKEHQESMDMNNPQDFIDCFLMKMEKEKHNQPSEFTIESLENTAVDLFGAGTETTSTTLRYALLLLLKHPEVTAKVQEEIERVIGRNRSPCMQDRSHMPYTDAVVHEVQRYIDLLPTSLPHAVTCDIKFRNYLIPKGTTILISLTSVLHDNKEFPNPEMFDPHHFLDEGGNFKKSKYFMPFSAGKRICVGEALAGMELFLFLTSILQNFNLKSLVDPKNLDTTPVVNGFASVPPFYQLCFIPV

In assay [3] the target is Cytochrome P450 1A2 (Homo sapiens) (UniProt P05177). Kind of assay: Cytochrome P450 Family 1 Subfamily A Member 2 (CYP1A2) small molecule antagonists: luciferase reporter qHTS assay (AID 1671199). Also: nearly all actives have a fitted effect of over 50% in size. As to activity change, negative = inhibition: series mostly up to about 120 µM. Summed up: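 Luminescence from luciferin formed by CYP1A2 from a proluciferin substrate, read 20 min after detection reagent. Compound was pre-incubated 10 min with enzyme-substrate, and reaction started with NADPH regeneration solution for 1 h at room temperature; furafylline control.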
Cytochrome P450 1A2 (Homo sapiens), sequence (P05177 whole entry, looked up): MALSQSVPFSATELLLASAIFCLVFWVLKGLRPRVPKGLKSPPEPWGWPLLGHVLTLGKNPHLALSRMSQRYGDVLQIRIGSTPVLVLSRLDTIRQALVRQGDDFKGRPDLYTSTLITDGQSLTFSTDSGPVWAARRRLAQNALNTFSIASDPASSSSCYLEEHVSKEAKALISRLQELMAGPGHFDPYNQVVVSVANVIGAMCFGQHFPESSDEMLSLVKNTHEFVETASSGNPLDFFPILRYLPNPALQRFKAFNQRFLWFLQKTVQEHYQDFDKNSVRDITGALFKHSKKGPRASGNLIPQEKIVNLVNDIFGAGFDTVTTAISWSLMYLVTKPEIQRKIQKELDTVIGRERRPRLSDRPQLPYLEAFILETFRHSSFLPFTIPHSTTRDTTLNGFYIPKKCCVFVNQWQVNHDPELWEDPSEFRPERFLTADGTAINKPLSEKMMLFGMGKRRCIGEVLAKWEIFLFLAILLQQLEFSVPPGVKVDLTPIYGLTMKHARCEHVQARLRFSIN

Assay [4] addresses Voltage-gated inwardly rectifying potassium channel KCNH2 (Homo sapiens) (UniProt Q12809). Kind of assay: Human Ether-a-go-go-Related Gene (hERG) channel small molecule antagonists: fluorescence cell-based qHTS assay (AID 1671200). Also: nearly all actives have a fitted effect of over 50% in size.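 As to activity change, negative = inhibition: hERG-expressing U2OS cells given a thallium stimulus after FluxOR II dye loading; series mostly up to about 77 µM.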 The essentials:
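Thallium served as the potassium surrogate; its influx into dye-loaded U2OS cells carrying the channel was measured by fluorescence over 2 min.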

The target of assay [5] is Cytochrome P450 3A4 (Homo sapiens) (UniProt P08684). Kind of assay: Cytochrome P450 Family 3 Subfamily A Member 4 (CYP3A4) small molecule antagonists: luciferase reporter qHTS assay (AID 1671201). Also: nearly all actives have a fitted effect of over 50% in size. As to activity change, negative = inhibition: series mostly up to about 120 µM. The essentials: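 Relative luminescence units after 20 min with luciferin detection reagent served as read-out. Beforehand, CYP3A4 turned over a proluciferin substrate for 1 h at room temperature with NADPH regeneration, following 10 min compound preincubation.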
Cytochrome P450 3A4 (Homo sapiens), sequence (P08684 whole entry, looked up): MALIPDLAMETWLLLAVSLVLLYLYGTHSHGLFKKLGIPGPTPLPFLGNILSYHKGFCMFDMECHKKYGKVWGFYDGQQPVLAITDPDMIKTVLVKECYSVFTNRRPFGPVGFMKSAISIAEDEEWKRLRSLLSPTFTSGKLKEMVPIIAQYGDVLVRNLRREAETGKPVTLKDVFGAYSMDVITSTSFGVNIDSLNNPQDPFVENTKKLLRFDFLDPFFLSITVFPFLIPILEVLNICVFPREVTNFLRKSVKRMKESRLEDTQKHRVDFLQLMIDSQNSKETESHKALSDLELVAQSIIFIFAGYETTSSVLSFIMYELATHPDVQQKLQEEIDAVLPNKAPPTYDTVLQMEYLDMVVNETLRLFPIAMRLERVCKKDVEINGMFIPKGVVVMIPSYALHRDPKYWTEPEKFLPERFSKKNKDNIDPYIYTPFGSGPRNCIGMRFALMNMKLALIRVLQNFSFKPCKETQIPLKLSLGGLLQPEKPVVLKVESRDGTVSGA
% is scaled to controls: 0 for no effect and ±100 for the full control effect; potency is read from the fitted curve at half-maximal effect.

Voltage-gated inwardly rectifying potassium channel KCNH2 (Homo sapiens), sequence (Q12809 whole entry, looked up): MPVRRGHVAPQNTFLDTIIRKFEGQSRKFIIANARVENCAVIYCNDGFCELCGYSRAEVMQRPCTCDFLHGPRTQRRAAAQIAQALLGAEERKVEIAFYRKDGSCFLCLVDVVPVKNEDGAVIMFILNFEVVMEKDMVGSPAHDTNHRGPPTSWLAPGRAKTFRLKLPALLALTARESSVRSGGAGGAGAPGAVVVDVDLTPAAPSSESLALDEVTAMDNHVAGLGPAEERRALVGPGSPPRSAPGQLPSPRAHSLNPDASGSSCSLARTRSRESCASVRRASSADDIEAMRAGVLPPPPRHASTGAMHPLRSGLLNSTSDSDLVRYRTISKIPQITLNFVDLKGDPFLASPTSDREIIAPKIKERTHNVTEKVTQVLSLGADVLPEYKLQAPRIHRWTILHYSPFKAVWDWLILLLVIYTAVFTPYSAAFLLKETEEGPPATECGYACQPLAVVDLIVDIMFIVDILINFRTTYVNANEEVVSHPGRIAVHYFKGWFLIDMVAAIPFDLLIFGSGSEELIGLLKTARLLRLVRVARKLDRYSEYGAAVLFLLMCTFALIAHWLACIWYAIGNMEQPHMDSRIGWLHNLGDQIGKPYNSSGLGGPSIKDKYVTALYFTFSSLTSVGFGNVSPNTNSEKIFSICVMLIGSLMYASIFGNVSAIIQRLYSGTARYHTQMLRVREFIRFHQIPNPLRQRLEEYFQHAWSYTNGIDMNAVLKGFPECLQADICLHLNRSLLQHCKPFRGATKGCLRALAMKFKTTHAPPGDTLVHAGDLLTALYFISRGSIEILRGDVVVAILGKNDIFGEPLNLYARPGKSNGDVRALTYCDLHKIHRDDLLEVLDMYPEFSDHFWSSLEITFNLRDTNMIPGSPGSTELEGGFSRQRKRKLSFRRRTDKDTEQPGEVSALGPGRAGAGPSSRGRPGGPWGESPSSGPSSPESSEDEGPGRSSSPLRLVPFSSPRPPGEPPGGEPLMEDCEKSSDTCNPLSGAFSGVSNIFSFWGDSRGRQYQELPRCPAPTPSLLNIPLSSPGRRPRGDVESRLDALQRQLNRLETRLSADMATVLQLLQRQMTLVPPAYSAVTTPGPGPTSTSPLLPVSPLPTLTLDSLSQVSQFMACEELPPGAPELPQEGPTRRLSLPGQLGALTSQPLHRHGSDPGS
Cytochrome P450 2C19 (Homo sapiens), sequence (P33261 whole entry, looked up): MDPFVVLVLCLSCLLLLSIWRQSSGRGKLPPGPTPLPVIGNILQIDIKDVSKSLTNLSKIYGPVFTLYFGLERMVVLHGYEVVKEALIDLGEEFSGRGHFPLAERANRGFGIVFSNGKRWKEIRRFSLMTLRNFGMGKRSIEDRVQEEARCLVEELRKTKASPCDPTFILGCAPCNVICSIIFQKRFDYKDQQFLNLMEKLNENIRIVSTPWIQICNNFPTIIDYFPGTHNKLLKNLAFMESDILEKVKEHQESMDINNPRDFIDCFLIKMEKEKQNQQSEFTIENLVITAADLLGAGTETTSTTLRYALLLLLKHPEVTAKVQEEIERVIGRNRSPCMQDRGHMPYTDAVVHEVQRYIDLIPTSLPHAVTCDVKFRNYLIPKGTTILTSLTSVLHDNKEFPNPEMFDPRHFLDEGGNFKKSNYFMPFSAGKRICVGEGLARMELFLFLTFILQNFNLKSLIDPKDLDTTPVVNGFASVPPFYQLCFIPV

As for `C=C(C)c1cccc(C(=C)C)c1`, the Potency entry in assay [1], in assay [2], in assay [3], in assay [4] and in assay [5] was “inactive” in each case.

On to `C[C@@H](O)[C@H](N)C(=O)O`, for which the activity change, negative = inhibition in assay [1] was 6.88% [at 23.6 µM] (inactive); in assay [2], 17.9% [at 23.6 µM] (inactive); in assay [3] it was 12.2% [at 23.6 µM] (inactive); in assay [4], 1.94% [at 15.8 µM] (inactive); in assay [5] it was 16.7% [at 23.6 µM] (inactive).

Consider `C[C@H]1NCc2cc(-c3ccc4c(=O)c(C(=O)O)cn(C5CC5)c4c3OC(F)F)ccc21`, for which the activity change, negative = inhibition in assay [1] was -6.59% [at 23.6 µM] (inactive); in assay [2] it was 0.717% [at 23.6 µM] (inactive); in assay [3] it was 13.9% [at 23.6 µM] (inactive); in assay [4] it was -3.88% [at 15.8 µM] (inactive); in assay [5], 10.5% [at 23.6 µM] (inactive).

In the case of `Nc1ccc(NCCO)c([N+](=O)[O-])c1`, the Potency in assay [1] is 79.6 µM (active); in assay [2], 35.6 µM (active); in assay [3], 31.7 µM (active); in assay [5] it was 25.2 µM (active). The Potency entry in assay [4] was “inactive”.

Consider `CCCCCCCCCCCCCC[N+](C)(C)C`, for which the Potency is 63.2 µM (active) in assay [1]; 13.3 µM (active) and 19.5 µM (active) and 21.3 µM (active) in assay [4]. In addition, the Potency result in assay [2], in assay [3] and in assay [5] was “inactive” throughout.

For the molecule `CCCCCCCC`, the Potency entry in assay [1], in assay [2], in assay [3], in assay [4] and in assay [5] was “inactive” throughout.

`COC1=C(OC)C(=O)C(CCCCCCCCCCO)=C(C)C1=O`: the Potency in assay [1] was 4.9 µM (active); in assay [2], 11 µM (active); in assay [3], 15.5 µM (active). The Potency result in assay [4] and in assay [5] was “inactive” throughout.

`Nc1cc(Cl)c(O)c(Cl)c1`: the Potency in assay [1] is 20 µM (active); in assay [2], 28.3 µM (active); in assay [3] it was 39.9 µM (active); in assay [5], 8.94 µM (active). Further, the Potency entry in assay [4] is “inactive”.

`CCCCCCCCCCCCOC(=O)c1ccc(O)cc1`: the Potency in assay [1] was 4.02 µM (active); in assay [2], 4.52 µM (active); in assay [3] it was 12.7 µM (active); in assay [5] it was 35.9 µM (active). Further, the Potency result in assay [4] was “inactive”.

Turning to `OC12N=C(c3ccccc3)SC1Cc1cc(Cl)ccc12` (stereo unspecified), the Potency was 0.126 µM (active) in assay [1], 0.894 µM (active) in assay [2], 1.78 µM (active) in assay [3] and 31.7 µM (active) in assay [5]. For the same molecule, the Potency result in assay [4] is “inactive”.

Take `CCCNCCC`: the Potency entry in assay [1], in assay [2], in assay [3], in assay [4] and in assay [5] was “inactive” each time.

For `Cc1cc(C)c(/C=C2\C(=O)Nc3ccccc32)[nH]1`, the results for the Potency in assay [1], in assay [2] and in assay [3] were 7.76 µM (active), 11 µM (active) and 1.44 µM (active), respectively. In addition, the Potency entry in assay [4] and in assay [5] was “inactive” each time.

Turning to `Clc1ccnc(Cl)n1`, the Potency entry in assay [1], in assay [2], in assay [3], in assay [4] and in assay [5] was “inactive” in each case.

`C=C(CC)C(=O)c1ccc(OCC(=O)O)c(Cl)c1Cl`: the Potency entry in assay [1], in assay [3], in assay [4] and in assay [5] was “inactive” in each case. The Potency in assay [2] is 8.88 µM (active) and 5.49 µM (active).

For the molecule `Clc1sc(Cl)c(Cl)c1Cl`, the Potency result in assay [1], in assay [2], in assay [3], in assay [4] and in assay [5] was “inactive” in each case.

On to `CC1(C)CCC[C@]2(C)[C@H]3CCO[C@]3(C)CC[C@@H]12`, for which the Potency entry in assay [1], in assay [2], in assay [3], in assay [4] and in assay [5] was “inactive” in each case.

For `CC1=Nc2ccccc2C1(C)C`, the Potency is 63.4 µM (active) in assay [1], 40 µM (active) in assay [2], 63.4 µM (active) in assay [3] and 63.4 µM (active) in assay [5]. In assay [4], the Potency result is “inactive”.

For the molecule `CCCCCCCCCCCCCC[N+](C)(C)Cc1ccccc1`, the Potency in assay [1] is 64.3 µM (active) and 20 mM (active); in assay [2], 80.9 µM (active); in assay [3], 72.1 µM (active) and inactive; in assay [4], 993 nM (active) and 1.69 µM (active) and 1000 µM (active). For the same molecule, the Potency result in assay [5] was “inactive”.

Turning to `CN(C)C(=O)COC(=O)Cc1ccc(OC(=O)c2ccc(N=C(N)N)cc2)cc1`, the Potency result in assay [1], in assay [2], in assay [3], in assay [4] and in assay [5] was “inactive” each time.

For the molecule `C=Cc1cccc(C)c1`, the Potency entry in assay [1], in assay [2], in assay [3], in assay [4] and in assay [5] was “inactive” throughout.

For the molecule `CCCCC/C=C\C/C=C\CCCCCCCC(=O)O`, the Potency in assay [1] was 22.1 µM (active) and inactive; in assay [2], 35 µM (active) and 31.7 µM (active); in assay [5] it was 39.9 µM (active). Besides, the Potency result in assay [3] and in assay [4] was “inactive” each time.

As for `COC(=O)c1ccccc1OC`, the Potency entry in assay [1], in assay [2], in assay [4] and in assay [5] was “inactive” throughout. For the same molecule, the Potency in assay [3] was 25.2 µM (active).

Consider `NC(=S)NC(N)=S`, for which the figures for the Potency in assay [1], in assay [2] and in assay [3] were 20 µM (active), 7.96 µM (active) and 35.6 µM (active), respectively. Further, the Potency result in assay [4] and in assay [5] was “inactive” throughout.

For the molecule `[Cl][Pt-2]([Cl])([Cl])[Cl]`, the values for the Potency in assay [1], in assay [2] and in assay [3] were 22.6 µM (active), 25.3 µM (active) and 35.7 µM (active), respectively. Further, in assay [5], the Potency result was “inactive”.

As for `CCC(=O)OC(=O)CC`, the Potency entry in assay [1], in assay [2], in assay [3], in assay [4] and in assay [5] was “inactive” in each case.

As for `CC(=O)CC(=O)Nc1ccc(S(=O)(=O)O)cc1`, the Potency result in assay [1], in assay [2], in assay [3], in assay [4] and in assay [5] was “inactive” throughout.

For the molecule `Cc1ccc(O)c(N)c1`, the Potency in assay [1] is 35.6 µM (active); in assay [2] it was 15.9 µM (active); in assay [3], 40 µM (active); in assay [5], 15.9 µM (active). In addition, the Potency entry in assay [4] was “inactive”.

For `CCn1c2ccccc2c2cc([N+](=O)[O-])ccc21`, the Potency in assay [1] is 7.96 µM (active); in assay [3], 1.12 µM (active). Moreover, the Potency result in assay [2] and in assay [5] was “inactive” in each case.

As for `CCCC[P+](C)(CCCC)CCCC`, the Potency entry in assay [1], in assay [2], in assay [3] and in assay [5] was “inactive” throughout.

As to `CC(C)(C)C1CCC(=O)CC1`, in assay [1], the Potency was 7.96 µM (active). Further, the Potency result in assay [2], in assay [4] and in assay [5] was “inactive” throughout.

These data come from PubChem BioAssay (Tox21).
